Reference: PubChem BioAssay (NCATS)
Inconclusive results are not listed. Values without a mark were called inactive. Calls follow the shape of the dose curve; as a rule, active = well fitted curve in the direction sought with a large enough effect in the signal ratio, with a control signal flat (not every such curve was filed as active); inconclusive = small, poorly fitted or top-dose-only effect, or effect the other way, or a change in a side signal; inactive = no such curve, though single readings can be large or run the other way; the % refers to the signal ratio.

biological target: Tyrosine-protein phosphatase non-receptor type substrate 1 (Homo sapiens) + Leukocyte surface antigen CD47 (Homo sapiens) (UniProt P78324+Q08722); experiment: CD47-SIRPalpha protein protein interaction - LANCE assay qHTS validation (AID 1347057); conditions: Recombinant CD47-His / biotin-SIRPalpha, TR-FRET ratio; series mostly up to 38.3 µM; activity change, negative = inhibition: at the top concentration; also: 0% is about no effect
Sequence (P78324 whole entry, looked up): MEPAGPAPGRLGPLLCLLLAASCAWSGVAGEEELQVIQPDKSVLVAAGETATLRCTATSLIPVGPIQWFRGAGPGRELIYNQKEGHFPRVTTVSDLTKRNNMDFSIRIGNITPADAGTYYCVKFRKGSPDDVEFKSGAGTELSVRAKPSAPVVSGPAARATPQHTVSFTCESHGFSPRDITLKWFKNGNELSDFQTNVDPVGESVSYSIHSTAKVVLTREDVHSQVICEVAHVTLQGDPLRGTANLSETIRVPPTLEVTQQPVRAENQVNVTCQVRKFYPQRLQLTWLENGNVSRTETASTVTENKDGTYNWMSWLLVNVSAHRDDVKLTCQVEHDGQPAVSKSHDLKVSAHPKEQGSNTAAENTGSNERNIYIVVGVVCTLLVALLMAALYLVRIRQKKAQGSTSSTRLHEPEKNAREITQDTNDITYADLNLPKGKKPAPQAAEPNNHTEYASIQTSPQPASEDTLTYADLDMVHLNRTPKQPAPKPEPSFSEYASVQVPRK
Sequence (Q08722 whole entry, looked up): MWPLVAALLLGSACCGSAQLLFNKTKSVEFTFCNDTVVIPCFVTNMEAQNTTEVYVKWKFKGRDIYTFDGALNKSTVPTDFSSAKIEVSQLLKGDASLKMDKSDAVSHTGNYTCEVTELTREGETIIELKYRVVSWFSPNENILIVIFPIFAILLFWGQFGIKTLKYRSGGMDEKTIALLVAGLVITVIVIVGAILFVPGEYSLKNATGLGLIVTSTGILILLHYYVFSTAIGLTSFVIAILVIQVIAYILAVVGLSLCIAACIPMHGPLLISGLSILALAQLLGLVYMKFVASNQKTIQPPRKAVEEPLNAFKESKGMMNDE
Text: SIRPalpha is a myeloid cell expressed immunomodulatory receptor that binds the tumor expressed immune checkpoint CD47. Therapeutic disruption of this interaction leads to immune-mediated tumor rejection. This assay was used to quantitate CD47-SIRPalpha binding biochemically and evaluate chemical libraries for novel CD47-SIRPalpha inhibitors. To recapitulate the biological interaction of CD47 and SIRPalpha, we designed expression constructs to produce their recombinant, soluble, extracellular interaction domains. CD47 was produced with an N-terminal 6His tag. SIRPalpha was produced with an N-terminal Avi-Tag for site-specific biotin incorporation. The CD47-SIRPalpha interaction was measured by TR-FRET using affinity tag linked reagents (anti-6His-Eu donor and streptavidin-APC acceptor). SIRPalpha without biotin incorporation was used as a positive control inhibitor.
PROTOCOL TABLE (as described by Miller, T. et al. 2019)
SEQUENCE No. (e.g., 1, 2, 3, etc.); […] (e.g., Cells, Incubation, Reagent, etc.); VALUE and DESCRIPTION.
1a. Reagent. 3 uL CD47-His (12.5 nM) and Anti-His Eu Donor reagent (3 nM) added to respective wells in Assay buffer; white/solid bottom high base, med bind 1536-well plates (Greiner 789075)
1b. Reagent. 2 uL Assay buffer negative control for background fluorescence
2. Reagent. 23 nL library compounds (7-pt, 1:4 intraplate titration series) or DMSO control transferred by Pin Tool
3. Centrifuge. Centrifuge plate for 30 s at 1000 RPM
4. Incubation.#Incubate reagents at room temperature for 30 min, protected from light
5. Reagent. 2 uL SIRPalpha-biotin (100 nM) in Assay buffer
6. Incubation.#Incubate reagents at room temperature for 30 min, protected from light
7. Reagent. 1 uL SAV-APC (26 nM) acceptor reagent added to respective wells
8. Centrifuge. Centrifuge plate for 30 s at 1000 RPM
9. Incubation. Incubate reagents at room temperature for 30 min, protected from light
10. Detector. Measure Top TR-FRET on EnVision (Eu/APC filter set); calculate ratio Ch1/Ch2
1. Assay buffer composition.#Phosphate buffered saline (PBS; 10 mM Phosphate, 137 mM NaCl, and 2.7 mM KCl; pH 7.4), 0.05% IGEPAL CA-630
2. 23nL of […] library compounds (7 plates) or DMSO vehicle control transferred to 9 Greiner white/solid bottom high base, TC plates in 7 interplate 1:5 titrations (see Yasgar, A. et al. 2008) with Pintool. Two of the 9 plates are DMSO-only in compound field at beginning and end of compound library-treated plates.
10. Detector settings#Mirror = LANCE/DELFIA Dual Enh; Ex. Filter = UV2[TRF] 320; Em. Filter = APC 665; 2nd Em. Filter = Europium 615; Measurement h = 6.5; Ex. light (%) = 100; Delay = 60 us; Window t = 100 us; No. Seq. windows = 1; Time between flashes = 2000us; No. of flashes = 100; No. of flashes for 2nd detector = 100; Calculation: "Ratio Ch1/Ch2"

Point of comparison: C1CCc2nnnn2CC1, “activity change, negative = inhibition” value 0.791%. Against it:
- CCCC1O[C@@H]2C[C@H]3[C@@H]4CCC5=CC(=O)C=C[C@]5(C)[C@H]4[C@@H](O)C[C@]3(C)[C@]2(C(=O)CO)O1 (stereo partly specified) — higher, 3%
- CC(CCc1ccccc1)NCC(O)c1ccc(O)c(C(N)=O)c1 (stereo unspecified) — the same, 0.791%
- CCC(NC(C)C)C(O)c1ccc(O)c(O)c1 (stereo unspecified) — lower, 0.0355%
- CC[C@H](C)C(=O)O[C@H]1CCC=C2C=C[C@H](C)[C@H](CC[C@@H]3C[C@@H](O)CC(=O)O3)[C@H]21 — higher, 0.967%
- CNCCC(Oc1ccccc1C)c1ccccc1 (stereo unspecified) — lower, 0.22%
- CCCn1c(=O)[nH]c(=O)c2[nH]cnc21 — lower, 0.435%
- O=C1CCC(c2ccc(-n3ccnc3)cc2)=NN1 — lower, -1.12%
- CC(C)COC(=O)OCN1C(=O)CN(CCN2CC(=O)N(COC(=O)OCC(C)C)C(=O)C2)CC1=O — higher, 1.41%
- C[N+]1(CCCCC[N+]2(C)CCCC2)CCCC1 — the same, 0.791%
- Oc1ccc(O)cc1 — higher, 2.63%
- CC1(C)CCC(NC(=O)[C@@H](N)CCC(=O)O)CC1 — higher, 1.06%
- N[C@@H](Cc1cnc[nH]1)C(=O)O — higher, 4.62%
- CNCCC=C1c2ccccc2CCc2ccccc21 — higher, 2.81%
- N[C@H](CO)C(=O)O — higher, 1.25%
- CN1C2CCC1CC(OC(=O)c1c[nH]c3ccccc13)C2 (stereo unspecified) — higher, 1.32%
- COc1cc2c(cc1O)CC[C@@H]1[C@@H]2CC[C@]2(C)[C@@H](O)CC[C@@H]12 — lower, -0.347%
- C[C@@H]1C(=O)NC2=Nc3cccc(Cl)c3CN21 — higher, 2.91%
- Nc1cc(Cl)c(NC2=NCCN2)c(Cl)c1 — lower, -0.0647%
- O=C(O)c1cc2cc(Cc3cccnc3)ccc2o1 — lower, -0.3%
- CC(=O)O[C@H]1C[C@@H]2CC[C@@H]3[C@H](CC[C@@]4(C)[C@H]3C[C@H]([N+]3(C)CCCCC3)[C@@H]4OC(C)=O)[C@@]2(C)C[C@@H]1[N+]1(C)CCCCC1 — lower, -0.352%
